Measurements taken from PubChem BioAssay.
Unmarked numbers belong to inactive results.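 Rule for the calls: active = RAM network inhibition above 8.4% in each of two replicates, 3 SD over the compound average; inconclusive = above 8.4% inhibition in only one replicate; inactive = 8.4% inhibition or less in each replicate.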

test: RAM signaling pathway blockade in yeast – S. cerevisiae, Pdr1DBD-CYC8 efflux-inhibited sensitized strain, primary screen (AID 1298);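 note: 0% = DMSO untreated cells without growth and 100% = 10 µM 1-NA-PP1 full growth; higher means more yeast growth rescued from 5-FOA killing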; conditions: S. cerevisiae cbk1-as DSE1-URA3 strain, 5-FOA growth OD615, 2 d; at 50 µM; hits give high values

Point of comparison: Cc1c(C(=O)NCc2cccnc2)sc2nc(-c3ccc(F)cc3)cn12, RAM network inhibition 2.56%. Against it:
- COc1cc2c(cc1OC)C(C(=O)NC1CC1)C1c3ccccc3CCN1C2=O (stereo not given) — lower, 0.1%
- CCSc1nnc(Cn2c(=O)sc3ccccc32)n1C — lower, -0.45%
- COC(=O)c1ccc(N2C(=O)CC(Sc3n[nH]c(C)n3)C2=O)cc1 (stereo not given) — lower, 2.32%
- Cc1ccc(-c2noc(CSc3nnnn3-c3ccccc3)n2)cc1 — higher, 7.44%
- CC(=O)c1cccc(NC(=O)c2cc(C(C)C)on2)c1 — lower, 0.94%
- COc1ccc(CNC(=O)c2cc3c(C)nc4ccccc4c3o2)c(OC)c1 — higher, 6.46%
- CCn1cc(S(=O)(=O)CC(=O)Nc2ccc(C)cc2)c2ccccc21 — lower, 2.02%
- COc1ccc(S(=O)(=O)NCCN2CCOCC2)c2ccccc12 — lower, 1.53%
- Cn1c(=O)c2c(nc(NCCc3ccccc3)n2Cc2ccc(F)cc2)n(C)c1=O — higher, 5.94%
- O=C(NCCc1cn2ccsc2n1)c1cccs1 — higher, 3.51%
- Cc1ccc2oc(=O)c3cnn(CC(=O)N(CCCN4CCOCC4)Cc4ccco4)c3c2c1 — higher, 3.73%
- Cc1ccccc1-c1noc(-c2cccs2)n1 — higher, 6%
- Cc1cc(S(=O)(=O)N2CCN(Cc3ccccc3)CC2)c(C)s1 — higher, 4.48%
- COc1ccc(OC)c(NC(=O)C2CCCN(S(=O)(=O)c3cccc4cccnc34)C2)c1 (stereo not given) — higher, 6.71%
- CCC(C)N1C(=O)CCC1C(=O)NCc1ccc2c(c1)OCO2 (stereo not given) — higher, 4.46%
- O=C(CCCOc1ccccc1)NCC1CCCO1 (stereo not given) — lower, 0.83%
- COC(=O)c1ccccc1NC(=O)c1c(O)c2c([nH]c1=O)CCCC2 — lower, 1.65%
- COc1cccc(Nc2cc(C)nc3nc(C)nn23)c1 — lower, 2.37%
- COc1ccc(N2CSC3=C(C#N)C(c4cc(OC)c(OC)cc4OC)CC(=O)N3C2)c(OC)c1 (stereo not given) — higher, 2.63%
- COc1ccc(CC(=O)N2CC3(C)CC2CC(C)(C)C3)cc1OC (stereo not given) — higher, 6.83%
- CCC(CC)C(=O)Nc1cc(C)c2c(=O)oc3ccccc3c2n1 — higher, 9.87%
- CCOC(=O)N1CCN(CC(=O)Nc2cc(OCC)ccc2OCC)CC1 — higher, 7.52%
- Cc1ccc2c(CC(=O)Nc3nc(C)cs3)coc2c1 — lower, 0.88%
- O=C(Nc1ccccc1)N(CCc1ccncc1)C1CCCCC1 — lower, -0.83%
- COc1ccc(C2C(C(=O)NCC3CCCO3)c3cc(OC)c(OC)cc3C(=O)N2C)cc1OC (stereo not given) — lower, 0.94%
- Cc1cc(C)c(C#N)c(Nc2ccc3c(c2)OCCO3)n1 — lower, 0.66%
- O=C(Cn1ncc2c(=O)oc3ccccc3c21)N1CCC(N2CCCCC2)CC1 — higher, 4.58%
- CCCC(=O)Nc1nc2c(OC)ccc(OC)c2s1 — higher, 3.64%
- O=C(Nc1nccs1)C1CCCN(S(=O)(=O)c2cccc3cccnc23)C1 (stereo not given) — higher, 4.95%
- Cc1c(N=c2c(=O)c3ccccc3c2=O)c(=O)n(-c2ccccc2)n1C — higher, 3.66%
- CCOCCOC(=O)C1=C(C)NC2=C(C(=O)CC(c3cccs3)C2)C1c1ccsc1 (stereo not given) — higher, 6.89%
- COc1ccc(CN2CCN(c3ncccn3)CC2)c(OC)c1 — higher, 6.9%
- Cc1cc(Nc2ccc(F)cc2Cl)n2nc(C)nc2n1 — lower, 2.31%
- COC(=O)C1C(=O)C=C(N2CCOCC2)CC1(C)C (stereo not given) — lower, 1.92%
- COc1ccc(S(=O)(=O)N2CCN(c3cccc(C)c3C)CC2)cc1 — higher, 2.58%
- O=C(Nc1ccccc1Cl)c1ccc2c(c1)N(Cc1ccc(F)cc1)C(=O)CS2=O (stereo not given) — higher, 3.95%
- CCOC(=O)c1cc2c(=O)n3cccc(C)c3nc2n(CCCOC)c1=NC(=O)c1cccnc1 — higher, 6.01%
- Cc1cccc(OCCCCCNCCO)c1 — lower, 0.57%
- COc1ccc(OC)c(Nc2cc(C)nc3nc(C)nn23)c1 — higher, 5.24%
